From PubChem BioAssay AID1159580 (chemical genetic matrix, 2015)
Screen size: about 5,500 compounds; about 2,000 (36%) were called active. Roughly 18% stayed inconclusive and do not appear here. No stated cut-off is given here; in the data, active means normalized growth mostly below about 0.91 (no sharp cut-off); inconclusive means no clear call, values can overlap the other calls; inactive means mostly above about 0.92. Some of the results follow.

Assay: chemical genetic growth profiling, strain panel (AID 1159580);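 further: tested at 20 µM; growth read once vehicle control cultures reached saturation at 30 °C; 1 = growth at the plate median or of vehicle wells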
Conditions: growth OD

Measured: normalized growth

NC(=NCCC[C@H](N)C(=O)O)NC(CCC(=O)O)C(=O)O (stereo partly drawn)
inactive: S. cerevisiae deletion strains, locus YAL021C, strain ccr4, stronger effect = lower value 1 | S. cerevisiae deletion strains, locus YAL026C, strain drs2, stronger effect = lower value 1 | S. cerevisiae deletion strains, locus YAL030W, strain snc1, stronger effect = lower value 1 | S. cerevisiae deletion strains, locus YBL061C, strain skt5, stronger effect = lower value 1.01 | S. cerevisiae deletion strains, locus YBR009C, strain hhf1, stronger effect = lower value 1 | S. cerevisiae deletion strains, locus YBR021W, strain FUR4, stronger effect = lower value 1.02 | S. cerevisiae deletion strains, locus YBR023C, strain chs3, stronger effect = lower value 1.01 | S. cerevisiae deletion strains, locus YBR171W, strain sec66, stronger effect = lower value 1.02 | S. cerevisiae deletion strains, locus YBR229C, strain ROT2, stronger effect = lower value 1.01 | S. cerevisiae deletion strains, locus YBR231C, strain swc5, stronger effect = lower value 1.01 | S. cerevisiae deletion strains, locus YBR279W, strain paf1, stronger effect = lower value 0.998 | S. cerevisiae deletion strains, locus YCL011C, strain gbp2, stronger effect = lower value 1.01 | S. cerevisiae deletion strains, locus YCL016C, strain dcc1, stronger effect = lower value 1.01 | S. cerevisiae deletion strains, locus YCL029C, strain bik1, stronger effect = lower value 1.03 | S. cerevisiae deletion strains, locus YCL061C, strain MRC1, stronger effect = lower value 0.998 | S. cerevisiae deletion strains, locus YCL069W, strain vba3, stronger effect = lower value 1.01 | S. cerevisiae deletion strains, locus YCR088W, strain abp1, stronger effect = lower value 1.01 | S. cerevisiae deletion strains, locus YDL005C, strain med2, stronger effect = lower value 1.01 | S. cerevisiae deletion strains, locus YDL035C, strain GPR1, stronger effect = lower value 1.02 | S. cerevisiae deletion strains, locus YDL040C, strain nat1, stronger effect = lower value 1.01 | S. cerevisiae deletion strains, locus YDL074C, strain BRE1, stronger effect = lower value 1.05 | S. cerevisiae deletion strains, locus YDL101C, strain DUN1, stronger effect = lower value 1.01 | S. cerevisiae deletion strains, locus YDL185W, strain tfp1, stronger effect = lower value 1.01 | S. cerevisiae deletion strains, locus YDL192W, strain arf1, stronger effect = lower value 1.02 | S. cerevisiae deletion strains, locus YDR001C, strain nth1, stronger effect = lower value 1.01 | S. cerevisiae deletion strains, locus YDR069C, strain doa4, stronger effect = lower value 1.01 | S. cerevisiae deletion strains, locus YDR101C, strain arx1, stronger effect = lower value 1.04 | S. cerevisiae deletion strains, locus YDR137W, strain rgp1, stronger effect = lower value 0.992 | S. cerevisiae deletion strains, locus YDR159W, strain sac3, stronger effect = lower value 1.01 | S. cerevisiae deletion strains, locus YDR162C, strain NBP2, stronger effect = lower value 0.977 | S. cerevisiae deletion strains, locus YDR195W, strain ref2 0.974 | S. cerevisiae deletion strains, locus YDR297W, strain sur2, stronger effect = lower value 1.01 | S. cerevisiae deletion strains, locus YDR318W, strain mcm21, stronger effect = lower value 1 | S. cerevisiae deletion strains, locus YDR334W, strain swr1, stronger effect = lower value 1.01 | S. cerevisiae deletion strains, locus YDR335W, strain msn5, stronger effect = lower value 0.995 | S. cerevisiae deletion strains, locus YDR388W, stronger effect = lower value 1.02 | S. cerevisiae deletion strains, locus YDR392W, strain spt3, stronger effect = lower value 1.02 | S. cerevisiae deletion strains, locus YDR502C, strain sam2, stronger effect = lower value 1.01 | S. cerevisiae deletion strains, locus YEL003W, strain gim4, stronger effect = lower value 1 | S. cerevisiae deletion strains, locus YEL037C, strain rad23, stronger effect = lower value 1 | S. cerevisiae deletion strains, locus YEL061C, strain CIN8 (second series), stronger effect = lower value 1 | S. cerevisiae deletion strains, locus YEL061C, strain CIN8, stronger effect = lower value 1.01 | S. cerevisiae deletion strains, locus YER015W, strain faa2, stronger effect = lower value 1.01 | S. cerevisiae deletion strains, locus YER016W, strain bim1, stronger effect = lower value 1 | S. cerevisiae deletion strains, locus YER110C, stronger effect = lower value 1.01 | S. cerevisiae deletion strains, locus YER111C, strain swi4, stronger effect = lower value 0.996 | S. cerevisiae deletion strains, locus YER155C, strain BEM2 (second series), stronger effect = lower value 1.02 | S. cerevisiae deletion strains, locus YER155C, strain BEM2, stronger effect = lower value 1.01 | S. cerevisiae deletion strains, locus YER167W, strain BCK2, stronger effect = lower value 1.02 | S. cerevisiae deletion strains, locus YFR010W, strain ubp6, stronger effect = lower value 1.01 | S. cerevisiae deletion strains, locus YGL078C, strain dbp3, stronger effect = lower value 1.02 | S. cerevisiae deletion strains, locus YGL086W, strain mad1, stronger effect = lower value 1.04 | S. cerevisiae deletion strains, locus YGL167C, strain pmr1, stronger effect = lower value 1.01 | S. cerevisiae deletion strains, locus YGL173C, strain kem1, stronger effect = lower value 1.01 | S. cerevisiae deletion strains, locus YGL227W, strain vid30, stronger effect = lower value 1.01 | S. cerevisiae deletion strains, locus YGL240W, strain doc1, stronger effect = lower value 1.02 | S. cerevisiae deletion strains, locus YGL248W, strain PDE1, stronger effect = lower value 0.999 | S. cerevisiae deletion strains, locus YGL253W, strain hxk2, stronger effect = lower value 1.01 | S. cerevisiae deletion strains, locus YGR078C, strain PAC10, stronger effect = lower value 1.01 | S. cerevisiae deletion strains, locus YGR135W, strain pre9, stronger effect = lower value 1.04 | S. cerevisiae deletion strains, locus YGR252W, strain gcn5, stronger effect = lower value 0.991 | S. cerevisiae deletion strains, locus YHR013C, strain ard1, stronger effect = lower value 1.03 | S. cerevisiae deletion strains, locus YHR027C, strain rpn1, stronger effect = lower value 1.02 | S. cerevisiae deletion strains, locus YHR030C, strain SLT2, stronger effect = lower value 1.01 | S. cerevisiae deletion strains, locus YHR079C, strain IRE1 (second series), stronger effect = lower value 1 | S. cerevisiae deletion strains, locus YHR094C, strain hxt1, stronger effect = lower value 1.01 | S. cerevisiae deletion strains, locus YHR129C, strain ARP1, stronger effect = lower value 1.01 | S. cerevisiae deletion strains, locus YHR142W, strain chs7, stronger effect = lower value 1.02 | S. cerevisiae deletion strains, locus YHR200W, strain rpn10, stronger effect = lower value 1 | S. cerevisiae deletion strains, locus YIL066C, strain RNR3, stronger effect = lower value 1.01 | S. cerevisiae deletion strains, locus YIL073C, strain SPO22, stronger effect = lower value 1.06 | S. cerevisiae deletion strains, locus YIL125W, strain kgd1, stronger effect = lower value 1.02 | S. cerevisiae deletion strains, locus YIR030C, strain dcg1, stronger effect = lower value 1.01 | S. cerevisiae deletion strains, locus YJL092W, strain hpr5, stronger effect = lower value 1.01 | S. cerevisiae deletion strains, locus YJL095W, strain BCK1 (second series), stronger effect = lower value 1.01 | S. cerevisiae deletion strains, locus YJL095W, strain BCK1, stronger effect = lower value 1.01 | S. cerevisiae deletion strains, locus YJL115W, strain asf1, stronger effect = lower value 1 | S. cerevisiae deletion strains, locus YJL129C, strain trk1, stronger effect = lower value 1.01 | S. cerevisiae deletion strains, locus YJL134W, strain LCB3, stronger effect = lower value 1.01 | S. cerevisiae deletion strains, locus YJL154C, strain vps35, stronger effect = lower value 1.01 | S. cerevisiae deletion strains, locus YJL164C, strain tpk1, stronger effect = lower value 1.01 | S. cerevisiae deletion strains, locus YJL166W, strain qcr8, stronger effect = lower value 1.01 | S. cerevisiae deletion strains, locus YJL168C, strain set2, stronger effect = lower value 1.04 | S. cerevisiae deletion strains, locus YJL187C, strain SWE1 (second series), stronger effect = lower value 1 | S. cerevisiae deletion strains, locus YJL187C, strain SWE1, stronger effect = lower value 1 | S. cerevisiae deletion strains, locus YJR043C, strain POL32, stronger effect = lower value 1 | S. cerevisiae deletion strains, locus YKL009W, strain mrt4, stronger effect = lower value 1.03 | S. cerevisiae deletion strains, locus YKL068W, stronger effect = lower value 1 | S. cerevisiae deletion strains, locus YKL085W, strain MDH1 (second series), stronger effect = lower value 1.01 | S. cerevisiae deletion strains, locus YKL085W, strain MDH1, stronger effect = lower value 1.01 | S. cerevisiae deletion strains, locus YKL160W, strain elf1, stronger effect = lower value 1.02 | S. cerevisiae deletion strains, locus YKL190W, strain CNB1, stronger effect = lower value 1.01 | S. cerevisiae deletion strains, locus YKR001C, strain vps1, stronger effect = lower value 1.06 | S. cerevisiae deletion strains, locus YKR026C, strain gcn3, stronger effect = lower value 1.01 | S. cerevisiae deletion strains, locus YKR091W, strain srl3, stronger effect = lower value 1.01 | S. cerevisiae deletion strains, locus YLL001W, strain dnm1, stronger effect = lower value 1.01 | S. cerevisiae deletion strains, locus YLL026W, stronger effect = lower value 1.01 | S. cerevisiae deletion strains, locus YLL041C, strain sdh2, stronger effect = lower value 1.01 | S. cerevisiae deletion strains, locus YLR027C, strain aat2, stronger effect = lower value 0.998 | S. cerevisiae deletion strains, locus YLR039C, strain RIC1, stronger effect = lower value 1 | S. cerevisiae deletion strains, locus YLR058C, strain SHM2, stronger effect = lower value 1.01 | S. cerevisiae deletion strains, locus YLR102C, strain apc9, stronger effect = lower value 1.02 | S. cerevisiae deletion strains, locus YLR221C, strain rsa3, stronger effect = lower value 1.02 | S. cerevisiae deletion strains, locus YLR258W, strain gsy2, stronger effect = lower value 1.01 | S. cerevisiae deletion strains, locus YLR262C, strain YPT6 (second series), stronger effect = lower value 0.996 | S. cerevisiae deletion strains, locus YLR262C, strain YPT6, stronger effect = lower value 1.02 | S. cerevisiae deletion strains, locus YLR268W, strain sec22, stronger effect = lower value 1.04 | S. cerevisiae deletion strains, locus YLR320W, strain mms22, stronger effect = lower value 1.02 | S. cerevisiae deletion strains, locus YLR330W, strain CHS5, stronger effect = lower value 1.01 | S. cerevisiae deletion strains, locus YLR342W, strain FKS1 (second series), stronger effect = lower value 1.06 | S. cerevisiae deletion strains, locus YLR342W, strain FKS1, stronger effect = lower value 1.01 | S. cerevisiae deletion strains, locus YLR357W, strain rsc2, stronger effect = lower value 1.03 | S. cerevisiae deletion strains, locus YLR370C, strain arc18, stronger effect = lower value 1.01 | S. cerevisiae deletion strains, locus YLR371W, strain rom2, stronger effect = lower value 1.02 | S. cerevisiae deletion strains, locus YLR384C, strain iki3, stronger effect = lower value 0.996 | S. cerevisiae deletion strains, locus YLR418C, strain cdc73, stronger effect = lower value 1.01 | S. cerevisiae deletion strains, locus YML016C, strain PPZ1, stronger effect = lower value 1 | S. cerevisiae deletion strains, locus YML032C, strain rad52, stronger effect = lower value 1.02 | S. cerevisiae deletion strains, locus YML120C, strain ndi1, stronger effect = lower value 1 | S. cerevisiae deletion strains, locus YML124C, strain tub3, stronger effect = lower value 1.01 | S. cerevisiae deletion strains, locus YMR058W, strain fet3, stronger effect = lower value 1.01 | S. cerevisiae deletion strains, locus YMR078C, strain ctf18, stronger effect = lower value 1.01 | S. cerevisiae deletion strains, locus YMR125W, strain sto1, stronger effect = lower value 0.999 | S. cerevisiae deletion strains, locus YMR129W, stronger effect = lower value 0.997 | S. cerevisiae deletion strains, locus YMR205C, strain PFK2, stronger effect = lower value 1.02 | S. cerevisiae deletion strains, locus YMR223W, strain ubp8, stronger effect = lower value 0.985 | S. cerevisiae deletion strains, locus YMR231W, strain pep5, stronger effect = lower value 0.989 | S. cerevisiae deletion strains, locus YMR307W, strain GAS1, stronger effect = lower value 1 | S. cerevisiae deletion strains, locus YNL067W, strain RPL9B, stronger effect = lower value 0.995 | S. cerevisiae deletion strains, locus YNL071W, strain lat1, stronger effect = lower value 1.01 | S. cerevisiae deletion strains, locus YNL153C, strain GIM3, stronger effect = lower value 0.989 | S. cerevisiae deletion strains, locus YNL209W, strain ssb2, stronger effect = lower value 1 | S. cerevisiae deletion strains, locus YNL233W, strain BNI4, stronger effect = lower value 1.03 | S. cerevisiae deletion strains, locus YNL248C, strain rpa49, stronger effect = lower value 1.01 | S. cerevisiae deletion strains, locus YNL250W, strain rad50, stronger effect = lower value 1.02 | S. cerevisiae deletion strains, locus YNL271C, strain bni1, stronger effect = lower value 0.999 | S. cerevisiae deletion strains, locus YNL298W, strain CLA4, stronger effect = lower value 1.01 | S. cerevisiae deletion strains, locus YNL307C, strain MCK1, stronger effect = lower value 1.03 | S. cerevisiae deletion strains, locus YNL322C, strain KRE1 (second series), stronger effect = lower value 1.01 | S. cerevisiae deletion strains, locus YNL322C, strain KRE1, stronger effect = lower value 1.01 | S. cerevisiae deletion strains, locus YNR049C, strain mso1, stronger effect = lower value 1.02 | S. cerevisiae deletion strains, locus YNR052C, strain pop2, stronger effect = lower value 1.01 | S. cerevisiae deletion strains, locus YOL012C, strain htz1 1.47 | S. cerevisiae deletion strains, locus YOL147C, strain pex11, stronger effect = lower value 1.02 | S. cerevisiae deletion strains, locus YOR001W, strain rrp6, stronger effect = lower value 1.02 | S. cerevisiae deletion strains, locus YOR061W, strain CKA2, stronger effect = lower value 1.01 | S. cerevisiae deletion strains, locus YOR069W, strain VPS5, stronger effect = lower value 1.01 | S. cerevisiae deletion strains, locus YOR070C, strain gyp1, stronger effect = lower value 1 | S. cerevisiae deletion strains, locus YOR080W, strain dia2, stronger effect = lower value 0.999 | S. cerevisiae deletion strains, locus YOR083W, strain WHI5, stronger effect = lower value 1 | S. cerevisiae deletion strains, locus YOR106W, strain vam3, stronger effect = lower value 1.02 | S. cerevisiae deletion strains, locus YOR136W, strain idh2, stronger effect = lower value 1.05 | S. cerevisiae deletion strains, locus YOR144C, strain elg1, stronger effect = lower value 1.02 | S. cerevisiae deletion strains, locus YOR184W, strain ser1, stronger effect = lower value 1.01 | S. cerevisiae deletion strains, locus YOR265W, strain rbl2, stronger effect = lower value 1 | S. cerevisiae deletion strains, locus YOR270C, strain vph1, stronger effect = lower value 1.02 | S. cerevisiae deletion strains, locus YOR290C, strain snf2, stronger effect = lower value 1.02 | S. cerevisiae deletion strains, locus YOR316C, strain cot1, stronger effect = lower value 1.02 | S. cerevisiae deletion strains, locus YPL051W, strain arl3, stronger effect = lower value 0.995 | S. cerevisiae deletion strains, locus YPL078C, strain atp4, stronger effect = lower value 1 | S. cerevisiae deletion strains, locus YPL106C, strain sse1, stronger effect = lower value 1.02 | S. cerevisiae deletion strains, locus YPL240C, strain hsp82, stronger effect = lower value 1 | S. cerevisiae deletion strains, locus YPR119W, strain clb2, stronger effect = lower value 1.01 | S. cerevisiae deletion strains, locus YPR141C, strain kar3, stronger effect = lower value 1.01 | S. cerevisiae deletion strains, locus YPR163C, strain tif3, stronger effect = lower value 1.02 | S. cerevisiae deletion strains, locus YPR167C, strain met16, stronger effect = lower value 1.02 | S. cerevisiae deletion strains, strain wtn01, stronger effect = lower value 1.05 | S. cerevisiae strains, strain wild type, stronger effect = lower value 1.01
